Bioassay records deposited in PubChem BioAssay by several laboratories.
CYP2C19 activ – cytochrome P450 2C19 (human) activation. recombinant CYP2C19, luciferin-H EGE luminescence; hits give high values; 0 = fully inhibited enzyme, 1 = untreated enzyme. activation factor at 5 µM. 96,000 tested, under 10 active. AID 1025;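 active means activation factor of at least 2 at 5 µM in the primary screen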;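 further: 0 = wells with 2.5 mM tranylcypromine and 1 = vehicle-only wells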
D1 mod – allosterically modulates the human D1 dopamine receptor; P21728; HEK293 D1, CRE-luciferase, dopamine EC30 potentiation; actives deviate in either direction; B-score at 10 µM; hit rate 5.9% among 58,000; AID 641;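 active means luminescence count or its row- and column-corrected plate score outside the 99.7% band of the plate's sample wells, on either side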
CYP2C19 inhib – inhibitors of human CYP2C19. P33261. CYP2C19 Supersomes, luciferin-H EGE luminescence, 30 min. inhibition, % at 5 µM. hit rate 21% among 96,000. AID 778;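 active means CYP2C19 inhibition above a set limit at 5 µM in the primary screen, cut at about 50% in these data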;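 further: plate controls were negative control wells for no effect and 2.5 mM tranylcypromine positive control for full effect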
CYP2C9 inhib – human CYP2C9 inhibition | P11712 | CYP2C9 Supersomes, luciferin-H conversion, luminescence | inhibition, % at 5 µM | hit rate 20% among 96,000 | AID 777;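 active means blocking of liver enzyme CYP2C9 beyond about 50% at 5 µM, limit read from the data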
DAT uptake mod – changed human dopamine transporter uptake under cocaine IC80. Q01959. B-score at 10 µM. LLC-PK1 hDAT cells, [14C]-dopamine uptake with cocaine IC80; actives deviate in either direction. hit rate 1.3% among 110,000;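 active means Z score or B-score, a plate-position-corrected score, falls beyond the plate's 99.7% confidence bounds, in either direction; inactive means both scores lie inside the 99.7% bounds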;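 further: scored against the spread of the other compound wells on the same plate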
Target sequence (Q01959 whole entry, looked up): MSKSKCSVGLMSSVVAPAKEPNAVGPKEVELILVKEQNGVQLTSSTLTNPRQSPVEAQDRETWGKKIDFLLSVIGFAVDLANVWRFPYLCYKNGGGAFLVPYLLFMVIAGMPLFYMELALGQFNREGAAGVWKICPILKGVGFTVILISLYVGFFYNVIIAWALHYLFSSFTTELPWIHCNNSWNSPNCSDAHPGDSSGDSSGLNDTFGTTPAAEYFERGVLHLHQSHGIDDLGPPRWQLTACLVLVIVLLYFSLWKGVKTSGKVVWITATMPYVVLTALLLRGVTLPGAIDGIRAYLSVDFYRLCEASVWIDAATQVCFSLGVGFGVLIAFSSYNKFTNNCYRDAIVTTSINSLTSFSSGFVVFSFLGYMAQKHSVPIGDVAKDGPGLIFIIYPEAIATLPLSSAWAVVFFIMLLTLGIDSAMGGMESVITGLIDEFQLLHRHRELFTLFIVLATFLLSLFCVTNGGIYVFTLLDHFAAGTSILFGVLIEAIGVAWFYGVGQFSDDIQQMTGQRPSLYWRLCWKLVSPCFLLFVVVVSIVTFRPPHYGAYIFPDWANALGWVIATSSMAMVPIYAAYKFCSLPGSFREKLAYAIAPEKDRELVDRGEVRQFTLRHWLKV
CYP2C9 act – CYP2C9 (human) activation. recombinant CYP2C9, luciferin-H conversion, luminescence; hits give high values; factor 1 = untreated enzyme, 0 = blocked. P11712. activation factor at 5 µM. hit rate 1.4% among 96,000. AID 1024;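 active means activation factor of 2 or more for CYP2C9 at a 5 µM dose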;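 further: 0 = sulfaphenazole-blocked wells and 1 = vehicle-only wells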
* marks the source's active call; other numbers are inactive results; nt = no result given. An excerpt weighted towards active compounds, which were near 28% of everything screened.

SMILES	CYP2C19 activ	D1 mod	CYP2C19 inhib	CYP2C9 inhib	DAT uptake mod	CYP2C9 act
CC1(C)NC(=O)N(CC(O)CN2CCOCC2)C1=O (configuration not stated)	0.4	0.37	56*	45	0.36	0.6
Cc1ccc(C2=NC(C)(C)N=C2SCC(=O)Nc2ccc(Cl)cc2)cc1	0.6	nt	39	47	-7.4*	0.5
CCCC(c1nnnn1C1CCCCC1)N1CCN(c2ncccn2)CC1 (configuration not stated)	0.6	0.92	36	81*	nt	0.2
c1ccc(-c2ccc(-c3cnc4n3CCCCC4)cc2)cc1	0.6	nt	40	66*	0.39	0.3
O=c1sc2ccccc2n1CCOc1ccccc1	0	nt	98*	88*	0.022	0.1
O=c1[nH]c2ccccc2c(=O)n1Cc1ccco1	1	1.7	3	-8	0.067	1.1
CCOC(=O)CSc1nc2ccccc2c(=O)n1C	nt	nt	nt	nt	-0.088	nt
Cc1onc(-c2c(F)cccc2Cl)c1C(=O)Nc1nc2ccccc2[nH]1	0.4	nt	57*	93*	-0.61	0.1
CCN1CCN(S(=O)(=O)c2ccc3ccccc3c2)CC1	0.3	nt	71*	-102	-0.65	2*
CCN1C(=O)/C(=C\N(C(C)=O)c2ccccc2)OC1=S	nt	nt	nt	nt	0.37	nt
O=C1CC(C(=O)Nc2ccc(O)c(C(=O)O)c2)C(c2ccccc2)O1 (configuration not stated)	1.1	-0.5	-15	29	0.67	0.7
COCc1cc(C)nc(NCCO)c1C#N	1	nt	-3	24	-0.46	0.8
CCO[C@H]1OC(C(=O)N2CCOCC2)=C[C@@H](C)[C@@H]1CCCO	nt	nt	nt	nt	0.14	nt
COc1ccc2sc(NC(C)=O)nc2c1	0.8	-0.82	16	8	0.76	0.9
CCN(CC)CCn1c2ccccc2c2nc(C)sc21	0.6	-1.7	42	0	-0.83	1
C=CCn1c(NC(=O)CC)c(C(=O)OCC)sc1=S	0.5	nt	52*	32	nt	0.7
COc1ccc(C2NCCn3cccc32)cc1 (configuration not stated)	nt	nt	nt	nt	0.83	nt
Cc1ccc(N(CC(=O)NC(C)c2ccccc2)S(=O)(=O)c2cccs2)cc1 (configuration not stated)	0	nt	98*	86*	0.47	0.1
c1ccc(-c2nc(N3CCCCC3)nc3ccccc23)cc1	nt	nt	nt	nt	0.72	nt
CCOC(=O)N1CCN(Cc2cc(=O)oc3ccc(Cl)cc23)CC1	0.3	0.54	73*	56*	-0.13	0.4
O=C(Nc1ccc(N2CCCCC2)c(Cl)c1)c1ncn[nH]1	0.9	-0.92	10	-8	0.1	1.1
COc1ccc(CCNc2oc(COc3ccccc3Cl)nc2C#N)cc1OC	nt	3.7	nt	nt	0.46	nt
Cc1ccc(S(=O)(=O)N2CCN(C(=O)c3ccc(OCc4c(C)noc4C)cc3)CC2)cc1	1	-0.94	3	29	-0.67	0.7
COc1ccccc1-c1noc(-c2ccncc2)n1	0.1	-0.12	89*	13	1.4	0.9
CCCc1[nH]nc2c1C(Cc1ccccc1)C(C#N)=C(N)O2 (configuration not stated)	0.3	0.0066	68*	6	-0.36	0.9
SMILES	CYP2C19 activ	D1 mod	CYP2C19 inhib	CYP2C9 inhib	DAT uptake mod	CYP2C9 act
O=C(NC1CC1)C1=C[C@@H](c2c[nH]c3ccccc23)C[C@@H](OCCCCO)O1	nt	nt	nt	nt	0.28	nt
Cc1ccc(C)c2[nH]c(=O)c(CN(CC3CCCO3)S(=O)(=O)c3ccc4c(c3)OCCO4)cc12 (configuration not stated)	0.8	-1.6	21	61*	0.38	0.4
O=C(CSc1nc(O)c(Cc2ccccc2)c(=O)[nH]1)Nc1ccccc1	1	0.13	0	8	-0.76	0.9
COC(=O)CNC(=O)c1ccccc1	nt	nt	nt	nt	0.86	nt
CCOC(=O)c1c(C)[nH]c(C(=O)CN2C(=O)NC(C)(c3ccc4ccccc4c3)C2=O)c1C (configuration not stated)	0.7	nt	34	62*	0.54	0.4
O=C(O)CCCNS(=O)(=O)c1cccc2nsnc12	1.1	nt	-6	1	-0.48	1
